Results as given in PubChem BioAssay (NCI).
This is part of a sample that, as a whole, favours compounds with a hit. Of some 79,000 tested, about 15% had one in any assay. Values without a mark were called inactive. Active and inactive are the calls of the source. Cut-off read from the data, not from the text of the source: active = growth inhibition above about 70%; inactive = the rest.

test: NCI Yeast Anticancer Drug Screen. Data for the mlh1 rad18 strain (AID 175); conditions: S. cerevisiae mlh1 rad18 strain growth inhibition; at 5.0 µM (retest, dose inferred, filed as 0.5); hits give high values
Summary of the method: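 Growth inhibition of the yeast strain was measured after compound exposure and expressed relative to vehicle-treated controls. The strain carries defined defects in DNA damage repair.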

Row | SMILES | growth inhibition
1 | N#Cc1c(SCc2ccc(Cl)cc2)nsc1Nc1ccc(Cl)cc1 | 93% (active)
2 | CC(CO)(Nc1ccc([N+](=O)[O-])cc1[N+](=O)[O-])C(=O)O (stereo not given) | 6%
3 | O=[N+]([O-])/C(C(Cl)=C(Cl)Cl)=C(/Nc1ccccc1)Sc1ccccc1 | 78% (active)
4 | CC(SCc1ccccc1)C(=O)O (stereo not given) | -2%
5 | O=C1C2(Cl)C(Cl)=C(Cl)C1(Cl)C1(Cl)C(Cl)=C(Cl)C(=O)C21Cl (stereo not given) | 66%
6 | O=C(CNC(=O)c1ccccc1)Oc1c(Cl)c(Cl)c(Cl)c(Cl)c1Cl | 50%
7 | CN(C)c1nc(NNS(=O)(=O)c2ccc(N)cc2)nc(N(C)C)n1 | -1%
8 | CC1(C(Cl)(Cl)Cl)C=CC(O)(C#CC2(O)C=CC(C)(C(Cl)(Cl)Cl)C=C2)C=C1 (stereo not given) | 93% (active)
9 | COCCN1C(=O)C2c3[nH]c4ccccc4c3C3CCC(C(C)(C)C)CC3C2C1=O (stereo not given) | 4%
10 | Cc1nc(N)sc1N=Nc1cccc(Cl)c1Cl | 21%
11 | ClC1=C(Cl)C2c3ccccc3C1c1ccccc12 | -5%
12 | C=C/C=C/CC=C | -120%
13 | C/C(=N\NC(=S)NCc1ccccc1)c1nccnc1C | 27%
14 | COC(=O)c1cc(OC)c(OC)c(OC)c1 | -1%
15 | Nc1nc2c(ccc3ccccc32)s1 | 1%
16 | N=C(N)c1ccc(N=Nc2cc(/C=C/c3ccccc3)ccc2O)cc1 | 7%
17 | O=C1NC(=O)N(c2ccc([N+](=O)[O-])cc2)C1=O | 0%
18 | O=C(Nc1cc(Cl)cc(Cl)c1)OCCCl | 53%
19 | Cc1[nH]nc(-c2ccon2)c1N=O | 64%
20 | O=C(O)CCC(=O)c1ccc(C2CCCC2)c2ccccc12 | -6%

Row | SMILES | growth inhibition
21 | CC12CC(Br)(Br)C(=O)C3C1CCCC32 | 74% (active)
22 | O=[N+]([O-])c1ccc(NSc2ccccc2)cc1 | 6%
23 | CCC1CCC(CC)C1=O (stereo not given) | -2%
24 | Cc1cc(C(C)(CC(C)C)c2ccc(O)c(C)c2)ccc1O | 100% (active)
25 | N#CC1C(=O)SC2c3ccccc3C(=O)c3ccccc3C12 (stereo not given) | -8%
26 | COc1ccc(C2C3=C(CCCC3=O)Oc3cc4c(cc32)OCO4)cc1 (stereo not given) | 0%
27 | CCC(c1cccc(O)c1)C(CC)c1cccc(O)c1 (stereo not given) | 17%
28 | CCCCCCCCCCCC1C(C#N)C(=O)NC(=O)C1C#N (stereo not given) | 87% (active)
29 | O=C(NNC(=O)c1cccc(C(=O)NNC(=O)c2ccc(Cl)c(Cl)c2)n1)c1ccc(Cl)c(Cl)c1 | 49%
30 | CCOC(=O)CCC(NC(=O)c1ccc(NC(OC)c2nc3cc(C(F)(F)F)ccc3nc2-c2ccccc2)cc1)C(=O)OCC (stereo not given) | 92% (active)
31 | CCOC(=O)c1c(C)[nH]c(CO)c1C | -1%
32 | S=C(NC(=S)Nc1ccc(Cl)cc1)Nc1ccc(Cl)cc1 | 20%
33 | O=S(=O)(c1ccc(OCC(O)COc2ccc(S(=O)(=O)c3ccc(OCC4CO4)cc3)cc2)cc1)c1ccc(OCC2CO2)cc1 (stereo not given) | 8%
34 | C=C(C)C(=O)OC1CC2=CC(CC3(C)OC3C3OC(=O)C(=C)C13)OC2=O (stereo not given) | 4%
35 | c1ccc2c(c1)C[n+]1ccc3ccccc3c1-c1c3ccccc3cc[n+]1C2 | 7%
36 | CCN(CC)CCOC(=O)Cc1cccc2c(=O)cc(-c3cccs3)oc12 | 10%
37 | C=C1C(=O)OC2C/C(C)=C/CC/C(C)=C/CCC3(COC(C)=O)OC3CC12 (stereo not given) | 37%
38 | CN1C=CC(C(O)(c2ccccc2)c2ccccc2)CC1 (stereo not given) | -4%
39 | OCc1cccc2c1Oc1ccccc1S2 | 4%
40 | COC(=O)c1[nH]c(=O)c(C#N)c(C(=O)OC)c1C(=O)c1ccc(Cl)c(Cl)c1 | -12%
